Data as given in PubChem BioAssay (EPA / NIEHS).
Several values for one entry are separate records, joined by “and”; a condition that tells them apart may be missing. Equal entries are not always repeated. The source holds several records for some structures; these can differ, active in one and inactive in another. Activity calls are given as the source filed them. The calls were made as follows: active = hit-call score of the fitted dose curve at least 0.9, where 1 is the maximum; inactive = score below 0.9.

What was measured:
[1] = read-out: TIMP metallopeptidase inhibitor 2 (TIMP2), TIMP2 (gene 7077); assay: BSK_KF3CT_TIMP2: BioMAP Diversity Plus: KF3CT Assay for TIMP metallopeptidase inhibitor 2 (TIMP2) Biomarker Activity (AID 2283071); settings: primary human keratinocytes with fibroblasts; actives raise or lower the signal
In short: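 TIMP-2 measured by ELISA at 24 h in human keratinocyte/fibroblast primary co-cultures exposed to chemicals. Both increases and decreases were fitted against DMSO. Parallel cultures were stained with SRB for total protein as an overt-cytotoxicity check.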

[2] = read-out: C-C motif chemokine 2 (Homo sapiens) (UniProt P13500); assay: BSK_KF3CT_MCP1: BioMAP Diversity Plus: KF3CT Assay for Monocyte Chemoattractant Protein 1 (MCP1/CCL2) Biomarker Activity (AID 2283073); settings: primary human keratinocytes with fibroblasts; actives raise or lower the signal
In short: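 Keratinocytes and foreskin fibroblasts were co-cultured, dosed with chemical, and sampled 24 h later. MCP-1 was quantified by ELISA, and the endpoint was analyzed with bidirectional fitting using DMSO as negative control.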

[3] = read-out: Matrix Metallopeptidase 9 (MMP9), MMP9 (gene 4318); assay: BSK_KF3CT_MMP9: BioMAP Diversity Plus: KF3CT Assay for Matrix Metallopeptidase 9 (MMP9) Biomarker Activity (AID 2283074); settings: primary human keratinocytes with fibroblasts; actives raise or lower the signal;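 as to AC50: MMP9 protein level quantified by ELISA in the co-culture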
In short: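 ELISA read-out of MMP-9 at 24 h post-dosing in a co-culture of human skin keratinocytes and foreskin fibroblasts. Gain or loss of signal was fitted in both directions against DMSO.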

[4] = read-out: urokinase plasminogen activator (uPA), PLAU (gene 5328); assay: BSK_KF3CT_uPA: BioMAP Diversity Plus: KF3CT Assay for urokinase plasminogen activator (uPA) Biomarker Activity (AID 2283075); settings: primary human keratinocytes with fibroblasts; actives raise or lower the signal
In short: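 Skin co-culture (keratinocytes + foreskin fibroblasts), human primary; 24 h post-dose; uPA by ELISA; gain/loss fit vs DMSO baseline.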

CD40, CD40 (gene 958) = assay: BSK_LPS_CD40: BioMAP Diversity Plus: LPS Assay for CD40 Biomarker Activity (AID 2283076); settings: primary human HUVEC with PBMC; actives raise or lower the signal
In short: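 CD40 signal, measured by ELISA, is fitted in both directions relative to DMSO vehicle. The system is an LPS-driven human vascular primary co-culture of endothelial cells and PBMC, sampled 24 h after compound addition.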

[5] = read-out: E-selectin (Homo sapiens) (UniProt P16581); assay: BSK_LPS_Eselectin: BioMAP Diversity Plus: LPS Assay for Eselectin Biomarker Activity (AID 2283077); settings: primary human HUVEC with PBMC; actives raise or lower the signal
In short: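 Signal of E-selectin, detected by ELISA, served as the endpoint; cells were umbilical vein endothelium with PBMC, read 24 h after treatment. DMSO defined baseline, and both increases and decreases were fitted.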

[6] = read-out: Interleukin-8 (IL8), CXCL8 (gene 3576); assay: BSK_LPS_IL8: BioMAP Diversity Plus: LPS Assay for Interleukin-8 (IL8) Biomarker Activity (AID 2283078); settings: primary human HUVEC with PBMC; actives raise or lower the signal
In short: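 Endothelial cells and PBMC from human donors are co-cultured, treated with chemicals and LPS, then assayed for IL-8 by ELISA after 24 h. Parallel SRB staining (0.1% SRB after 10% TCA fixation, 560 nm) flags cytotoxicity.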

[7] = BSK_LPS_SRB: Viability Assessment in the BioMAP Diversity Plus: LPS Assay (AID 2283079); settings: primary human HUVEC with PBMC;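 also: total protein by sulforhodamine B absorbance as a cytotoxicity measure; measured one day after compound addition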
In short: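 Overt cytotoxicity was gauged by sulforhodamine B total-protein staining in a primary human vascular endothelial and mononuclear cell co-culture 24 h post-dosing. Activity was fitted in both directions relative to DMSO.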

[8] = read-out: Interleukin-1 alpha (IL1a), IL1A (gene 3552); assay: BSK_LPS_IL1a: BioMAP Diversity Plus: LPS Assay for Interleukin-1 alpha (IL1a) Biomarker Activity (AID 2283080); settings: primary human HUVEC with PBMC; actives raise or lower the signal
In short: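 Measured: IL-1 alpha via ELISA at 24 h in LPS-activated human umbilical vein endothelium–PBMC co-culture. Baseline: DMSO, bidirectional fitting.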

[9] = read-out: Monocyte Chemoattractant Protein-1 (MCP1), CCL2 (gene 6347); assay: BSK_LPS_MCP1: BioMAP Diversity Plus: LPS Assay for Monocyte Chemoattractant Protein-1 (MCP1) Biomarker Activity (AID 2283081); settings: primary human HUVEC with PBMC; actives raise or lower the signal;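 as to AC50: secreted MCP-1 protein quantified by ELISA in culture supernatant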
In short: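 LPS-stimulated HUVEC/PBMC co-culture; chemical, 24 h; MCP-1 by ELISA; bidirectional fit vs DMSO; cytotoxicity via SRB (0.1% stain, 10% TCA fix, 560 nm) in parallel wells.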

Sequence of E-selectin (Homo sapiens) (P16581 whole entry, looked up): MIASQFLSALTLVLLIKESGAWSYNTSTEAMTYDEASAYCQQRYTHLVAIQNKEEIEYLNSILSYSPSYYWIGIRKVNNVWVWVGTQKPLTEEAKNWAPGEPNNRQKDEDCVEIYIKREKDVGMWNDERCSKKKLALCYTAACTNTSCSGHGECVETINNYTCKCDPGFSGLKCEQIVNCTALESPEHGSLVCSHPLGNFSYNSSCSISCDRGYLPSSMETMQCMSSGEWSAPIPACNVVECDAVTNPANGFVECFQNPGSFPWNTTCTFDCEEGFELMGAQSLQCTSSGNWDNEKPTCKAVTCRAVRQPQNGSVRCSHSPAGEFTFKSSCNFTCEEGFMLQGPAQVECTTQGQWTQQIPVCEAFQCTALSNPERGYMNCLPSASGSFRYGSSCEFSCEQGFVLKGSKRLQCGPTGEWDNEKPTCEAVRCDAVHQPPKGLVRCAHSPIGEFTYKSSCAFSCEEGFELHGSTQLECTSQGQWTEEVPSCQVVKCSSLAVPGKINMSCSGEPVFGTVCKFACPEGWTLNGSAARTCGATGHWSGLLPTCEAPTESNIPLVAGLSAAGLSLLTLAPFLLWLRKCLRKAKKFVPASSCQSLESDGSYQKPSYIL

| Structure (SMILES) | outcome [1] | outcome [2] | outcome [3] | outcome [4] | outcome (CD40, CD40 (gene 958)) | outcome [5] | outcome [6] | outcome [7] | outcome [8] | outcome [9] | AC50 [1] | AC50 [2] | AC50 [3] | AC50 [4] | AC50 [9] | AC50 (CD40, CD40 (gene 958)) | AC50 [5] | AC50 [6] | AC50 [7] | AC50 [8] |
| --- | --- | --- | --- | --- | --- | --- | --- | --- | --- | --- | --- | --- | --- | --- | --- | --- | --- | --- | --- | --- |
| CO[Si](C)(CCC(F)(F)C(F)(F)C(F)(F)C(F)(F)C(F)(F)C(F)(F)F)OC | inactive | inactive | inactive | inactive | inactive | inactive | inactive | inactive | inactive | inactive | – | – | – | – | – | – | – | – | – | – |
| CC(C)CCCC(C)CCO (stereo not given) | – | – | – | – | inactive | inactive | inactive | inactive | inactive | inactive | 30.5 µM (active) | 33.5 µM (active) | 36.4 µM (active) | 36.1 µM (active) | – | – | – | – | – | – |
| NCC(F)(F)C(F)(F)C(F)(F)C(F)(F)C(F)(F)C(F)(F)F | inactive | inactive | inactive | inactive | inactive | inactive | inactive | inactive | inactive | inactive | – | – | – | – | 19.9 µM (active) | – | – | – | – | – |
| CCOC(=O)CC(=O)C(F)(F)C(F)(F)F | inactive | inactive | inactive | inactive | inactive | inactive | inactive | inactive | inactive | inactive | – | – | – | – | – | – | – | – | – | – |
| O=S(=O)(O)CCC(F)(F)C(F)(F)C(F)(F)C(F)(F)F | inactive | inactive | inactive | inactive | inactive | inactive | inactive | inactive | inactive | inactive | – | – | – | – | – | – | – | – | – | – |
| O=C(O)CCC(F)(F)C(F)(F)C(F)(F)F | inactive | inactive | inactive | inactive | inactive | inactive | inactive | inactive | inactive | inactive | – | – | – | – | – | – | – | – | – | – |
| Brc1nc2ccccc2s1 | inactive | inactive | inactive | inactive | inactive | inactive | inactive | inactive | – | inactive | – | – | – | – | – | – | – | – | – | – |
| C=C(C)C(=O)OCC(F)(F)C(F)(F)C(F)(F)C(F)F | inactive | inactive | inactive | inactive | inactive | inactive | inactive | inactive | inactive | inactive | – | – | – | – | – | – | – | – | – | – |
| O=C(O)CCC(F)(F)C(F)(F)C(F)(F)C(F)(F)C(F)(F)C(F)(F)C(F)(F)F | inactive | inactive | inactive | inactive | inactive | inactive | inactive | inactive | inactive | inactive | – | – | – | – | – | – | – | – | – | – |
| CCN=C1C=CC(=C(c2ccc(N(CC)CC)cc2)c2ccc(N(CC)CC)cc2)c2ccccc21 | – | – | – | – | – | – | – | – | – | – | 1.87 µM (active) and 1.66 µM (active) | 3.2 µM (active) and 2.66 µM (active) | 1.61 µM (active) and 1.54 µM (active) | 2.62 µM (active) and 1.92 µM (active) | 261 nM (active) and 1.13 µM (active) | 244 nM (active) and 1.3 µM (active) | 974 nM (active) and 574 nM (active) | 782 nM (active) and 483 nM (active) | 2.39 µM (active) and 2.33 µM (active) | 2.54 µM (active) and 1.43 µM (active) |
| O=S(=O)(O)CCC(F)(F)C(F)(F)C(F)(F)C(F)(F)C(F)(F)C(F)(F)C(F)(F)C(F)(F)F | inactive | inactive | inactive | inactive | inactive | inactive | inactive | inactive | – | inactive | – | – | – | – | – | – | – | – | – | 47.3 µM (active) and 44.8 µM (active) |
| C[Si](Cl)(Cl)CCC(F)(F)C(F)(F)C(F)(F)C(F)(F)C(F)(F)C(F)(F)F | inactive | inactive | inactive | inactive | inactive | inactive | inactive | inactive | inactive | inactive | – | – | – | – | – | – | – | – | – | – |
| OCCCC(F)(F)C(F)(F)C(F)(F)C(F)(F)C(F)(F)C(F)(F)C(F)(F)C(F)(F)F | – | – | – | – | – | – | – | – | – | – | 14.5 µM (active) and 8.21 µM (active) | 11 µM (active) and 8.31 µM (active) | 9.36 µM (active) and 10.8 µM (active) | 14.9 µM (active) and 9.45 µM (active) | 29.9 µM (active) and 44.8 µM (active) | 34.7 µM (active) and 32.9 µM (active) | 15.3 µM (active) and 30 µM (active) | 45.9 µM (active) and 42.5 µM (active) | 41.5 µM (active) and 45.7 µM (active) | 30 µM (active) and 6.25 µM (active) |
| C[C@]12CC[C@H]3C(=CCc4cc(O)ccc43)[C@@H]1CCC2=O | inactive | inactive | inactive | inactive | inactive | inactive | inactive | inactive | inactive | inactive | – | – | – | – | – | – | – | – | – | – |
| CCN(CC)c1ccc(C=O)c(O)c1 | inactive | inactive | inactive | inactive | inactive | inactive | inactive | inactive | inactive | inactive | – | – | – | – | – | – | – | – | – | – |
| O=C=NCc1cccc(CN=C=O)c1 | inactive | inactive | inactive | inactive | inactive | inactive | inactive | inactive | inactive | inactive | – | – | – | – | – | – | – | – | – | – |
| O=C(O)C(F)(F)C(F)(F)C(F)(F)OC(F)(F)F | inactive | inactive | inactive | inactive | inactive | inactive | inactive | inactive | inactive | inactive | – | – | – | – | – | – | – | – | – | – |
